The source of these data is PubChem BioAssay (NCATS).

Inconclusive results are not listed. Activity calls are given as the source filed them. Calls come from the whole dose curve; as a rule, active = well fitted inhibition curve with a large enough effect in the repeat runs; inconclusive = weak or mixed curves; inactive = flat fitted curve, though single readings scatter.
% is set by controls: 0 for no effect and ±100 for the full control effect; potency is the fitted concentration of half-maximal effect.

The target of this experiment is Cytochrome P450 2D6 (Homo sapiens) (UniProt P10635). As to the kind of experiment: Cytochrome P450 family 2 subfamily D member 6 (CYP2D6) small molecule antagonists: luciferase biochemical (cell-free) qHTS assay (AID 1645840). Note: nearly all actives have a fitted effect of over 55% in size. As to conditions: P450-Glo CYP2D6 enzyme, luciferin luminescence, 1 h; series mostly up to 57.4 µM; activity change, negative = inhibition: at the top concentration. In a few lines: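 P450-Glo luminescent screen: recombinant CYP2D6 enzyme–proluciferin substrate mix preincubated with compound 10 min at room temperature, then NADPH regeneration added for 1 h at room temperature. Detection reagent added for 20 min; luciferin light read as relative luminescence units.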
Chain of Cytochrome P450 2D6 (Homo sapiens) (P10635 whole entry, looked up): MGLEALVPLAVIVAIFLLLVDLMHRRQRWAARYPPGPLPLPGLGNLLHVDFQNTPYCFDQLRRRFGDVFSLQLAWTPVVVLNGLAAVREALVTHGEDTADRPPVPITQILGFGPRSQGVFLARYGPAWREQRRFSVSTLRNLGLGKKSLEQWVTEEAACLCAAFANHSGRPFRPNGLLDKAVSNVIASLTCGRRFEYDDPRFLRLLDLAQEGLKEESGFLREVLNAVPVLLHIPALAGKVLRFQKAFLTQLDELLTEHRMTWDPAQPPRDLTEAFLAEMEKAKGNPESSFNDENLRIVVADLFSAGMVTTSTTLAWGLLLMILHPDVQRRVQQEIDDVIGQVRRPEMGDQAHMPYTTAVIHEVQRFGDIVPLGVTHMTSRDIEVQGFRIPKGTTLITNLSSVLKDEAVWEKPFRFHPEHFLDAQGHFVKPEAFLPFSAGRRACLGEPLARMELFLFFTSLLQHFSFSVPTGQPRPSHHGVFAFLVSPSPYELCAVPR
Take `CCCCCCCCCCOCC(O)CN` (configuration not stated): the Potency is 4.83 µM (active).
The same measure, in the same setting: as for `CCOC(=O)[C@H](CCc1ccccc1)N[C@@H](C)C(=O)N1Cc2ccccc2C[C@H]1C(=O)O`, the entry is “inactive”.
In the case of `O=c1c(-c2ccccc2)c1-c1ccccc1`, the “activity change, negative = inhibition” value was 0.0317% (inactive).
`COc1cccc(CCc2ccccc2OCC(CN(C)C)OC(=O)CCC(=O)O)c1` (configuration not stated): the Potency is 0.195 µM (active).
As to `CC(C)(C(=O)c1cccnc1)c1cccnc1`, the “activity change, negative = inhibition” value is 16% (inactive).
For `O=C(COc1ccc(Cl)cc1)N1CCN(Cc2ccc3c(c2)OCO3)CC1`, the Potency was 0.436 µM (active).
`Nc1ccn([C@@H]2O[C@H](CO)[C@@H](O)C2(F)F)c(=O)n1`: the “activity change, negative = inhibition” value was 7.46% (inactive).
`CCN(CCCc1ccccc1)CCCc1ccccc1`: the Potency is 1.23 µM (active).
For `Oc1c(Cl)cc(Cl)cc1Sc1cc(Cl)cc(Cl)c1O`, the Potency is 12 µM (active).
Regarding `CCOC(=O)n1ccn(C)c1=S`, the “activity change, negative = inhibition” value is 19.5% (inactive).
Consider `COc1cc(/C=C/C(=O)O[C@H]2CC[C@]34C[C@]35CC[C@]3(C)[C@@H]([C@H](C)CCC=C(C)C)CC[C@@]3(C)[C@@H]5CC[C@H]4C2(C)C)ccc1O`, for which the “activity change, negative = inhibition” value is 8.88% (inactive).
Same read-out and setting: as for `CNC(=O)CN(CCN(CCN(CC(=O)[O-])CC(=O)NC)CC(=O)[O-])CC(=O)[O-].O.[Gd+3]`, the figure is 11.8% (inactive).
Consider `CCCCOc1ccc(OCCCN2CCOCC2)cc1`, for which the Potency was 13.8 µM (active).
Consider `CCN(CC)CCOC(=O)C(c1ccccc1)C1CCCCC1` (configuration not stated), for which the Potency was 3.09 µM (active).
On to `Oc1ccc(Cl)c2cccnc12`, for which the “activity change, negative = inhibition” value is 16.9% (inactive).
The same measure, in the same setting: as for `CC(=O)O[C@]1(C(C)=O)CC[C@H]2[C@@H]3C[C@H](C)C4=CC(=O)CC[C@]4(C)[C@H]3CC[C@@]21C`, the figure is 13.8% (inactive).
As to `CCCOC(C(=O)OC1CCN(C)CC1)(c1ccccc1)c1ccccc1`, the Potency was 3.47 µM (active).
